Assay results as given in PubChem BioAssay AID624483 (NMMLSC, 2012).
The campaign covered roughly 360,000 compounds. About 11,000 (3.1%) were called active. Roughly 2% stayed inconclusive and do not appear here. Cut-off read from the data, not from the text of the source: active = fluorescence intensity above about 16000; inconclusive = no clear call, values can overlap the other calls; inactive = below that. Only a selection was taken, and actives are over-represented in it overall.

Assay: counter-screen for toxin protease inhibitors: compound fluorescence, primary screen, artefact control for toxin protease inhibitor project, biochemical, multiplex microsphere, HTS (AID 624483)
Conditions: compound autofluorescence counterscreen, microsphere flow cytometry; hits give high values

Compound | fluorescence intensity
Nc1nnc(SCn2nnc3ccccc3c2=O)s1 | 4300 (inactive)
CC1(C(=O)NCc2ccc3c(c2)OCO3)CCN1CCc1ccccc1 (stereo not given) | 3940 (inactive)
CC1CCCC(NC(=O)c2cccc(N3CCCC3=O)c2)C1C (stereo not given) | 2560 (inactive)
Cc1ccc(S(=O)(=O)C2(S(=O)(=O)c3ccc(C)cc3)CCCC2)cc1 | 6800 (inactive)
COc1ccc(-c2cc3nc(C)c(CCC(=O)NC(C)CCc4ccco4)c(C)n3n2)c(OC)c1 (stereo not given) | 3850 (inactive)
CCn1cc(C(=O)N2CC=C(c3ccccc3)CC2)c(=O)c2ccc(C)nc21 | 11100 (inactive)
Fc1ccc2nc(-c3ccccc3)nc(SCc3nnc(-c4ccccc4)o3)c2c1 | 4280 (inactive)
CN(Cc1ccccc1F)c1cc2c(c3c1ccn3C)C1CCC2O1 (stereo not given) | 5510 (inactive)
CN(C)CCNC(=O)c1ccc(-c2cn3c(-c4ccc(Oc5ccccc5)cc4)cnc3cn2)cc1 | 4030 (inactive)
CCCCCOC(=O)C1=C(C)Nc2nnnn2C1c1ccc(OC)c(OC)c1OC (stereo not given) | 21200 (active)
CN(C)/C=C/C(=O)c1ccccc1F | 4920 (inactive)
CC(NC(=O)CN(C)S(=O)(=O)c1ccc(F)cc1)C1CC2CCC1C2 (stereo not given) | 3360 (inactive)
CC(C)(C)c1ccc(CN2C(=O)c3ccccc3S2(=O)=O)cc1 | 3970 (inactive)
Cn1c(CN2CCOCC2)nc2cc(NC(=O)c3ccc(Cl)cc3)ccc21 | 4450 (inactive)
Cc1ccc(NS(=O)(=O)c2ccc(-c3coc(C)n3)cc2)c(C)c1 | 5350 (inactive)
CCSc1nc(-c2ccc(OC)cc2)cc(-c2ccc(OC)cc2)c1C#N | 9530 (inactive)
N#Cc1c(N)nc2c(c1N)CC(C(F)(F)F)O2 (stereo not given) | 4380 (inactive)
CN1OC[C@@H]2CN(C(=O)c3cccc4ccccc34)[C@H](c3ccc(N4CCCCC4)cc3)C[C@@H]21 | 11700 (inactive)
Cc1ccc(N(Cc2cc(=O)[nH]c3ccccc23)C(=O)CCl)cc1 | 3750 (inactive)
Cc1ccc(-n2nc3cc(C)c(NC(=O)c4cccnc4)cc3n2)cc1 | 3240 (inactive)

Compound | fluorescence intensity
CCN(C(=O)CSc1nnnn1-c1ccccc1OC)C1CCS(=O)(=O)C1 (stereo not given) | 5910 (inactive)
CCn1c(SCC(=O)NCC2CCCO2)nc2ccccc21 (stereo not given) | 4090 (inactive)
O=C(CNC(=O)c1ccccc1)NCC(=O)OCc1ccc(Cl)cc1 | 22400 (active)
CC(C)CCC(C)NC(=O)c1ccc2nccnc2c1 (stereo not given) | 4050 (inactive)
COc1ccc(Cn2c(=S)[nH]c3cc(C(=O)NCCCN4CCOCC4)ccc3c2=O)cc1 | 5500 (inactive)
CCCCn1c(O)c(C(CC)=NCc2ccco2)c(=O)[nH]c1=O | 22200 (active)
CCN(CC(=O)NC(C)C)C(=O)CCNC(=O)c1ccc(Cl)cc1 | 23900 (active)
Cc1ccc(/C=N/NC(=O)c2sccc2OCc2ccc(F)cc2)cc1 | 3080 (inactive)
Cc1cc(C)c2nc(N(CCN(C)C)C(=O)/C=C/c3cccs3)sc2c1 | 4460 (inactive)
COc1cc(C2C(C(=O)OCCC#N)=C(C)NC3=C2S(=O)(=O)c2ccccc23)cc(OC)c1OC (stereo not given) | 9630 (inactive)
O=C(CCc1ccc(S(=O)(=O)N2CCOCC2)cc1)NN=C1CCCCCCC1 | 2120 (inactive)
CCOc1ccc(CN(Cc2ccco2)S(=O)(=O)c2ccc(-n3cnnn3)c(OC)c2)cc1 | 11600 (inactive)
C=CCn1c(N)cc(=O)nc1SCC(=O)Nc1cccc2ccccc12 | 4460 (inactive)
CC1CC(C)CN(C(=O)CSc2nnc(CSc3ncccn3)n2C)C1 (stereo not given) | 4260 (inactive)
CN(C)/C=C(\C#N)C(=O)c1cccnc1Oc1cccc(F)c1 | 15200 (inactive)
O=c1c2ccccc2nc(N/N=C/c2ccccc2)n1O | 24900 (active)
CN(C(=O)CN1CCN(c2cc(-c3ccc(OCc4ccccc4)cc3)ncn2)CC1)c1ccccc1 | 2960 (inactive)
O=C(CSc1ccc(-c2ccccc2)nn1)NCC1CCCO1 (stereo not given) | 3400 (inactive)
CCOC(=O)C1(S(=O)(=O)c2ccccc2)CCN(Cc2ccccc2)CC1 | 25000 (active)
COc1ccc(CCN2C(=O)C(C)=C(C)C2=O)cc1OC | 3920 (inactive)

Compound | fluorescence intensity
CN(C)Cc1c(O)ccc2occ(C(O)c3ccccc3)c12 (stereo not given) | 2380 (inactive)
O=C(OCC#CCSc1nnc(-c2ccncc2)o1)c1sc2ccccc2c1Cl | 2840 (inactive)
Cn1cc(CCC(=O)NCc2ccc3c(c2)OCO3)c2ccccc21 | 22500 (active)
CCC(=O)N1Cc2cc(C(=O)NCc3cccc(F)c3)nc(-c3cccc(C4=CCCC4)c3)c2[C@H]1CCO | 5960 (inactive)
O=C(NCc1cccnc1)c1ccc2nc([C@@H]3O[C@H](CO)[C@H](O)[C@H](O)[C@H]3O)[nH]c2c1 | 3590 (inactive)
CC(=O)Nc1ccc(NC(=O)c2ccc3c(c2)C(=O)N(c2ccccc2C)C3=O)cc1 | 3300 (inactive)
COC(=O)[C@]12CCCCC=C1N(Cc1ccco1)C(=O)[C@H](CC(=O)NCCCCc1ccccc1)C2 | 5100 (inactive)
CCn1c(CSc2nc(C)cc(C)n2)nnc1SCC(N)=O | 4570 (inactive)
COC(=O)c1ccc(C(=O)OC)c(NC(=S)N2CCN(c3cc(Cl)ccc3C)CC2)c1 | 2510 (inactive)
COc1ccc(/C=N/Nc2nc(-c3ccc(C)cc3)c(C#N)c(=O)[nH]2)cc1 | 3690 (inactive)
COc1ccccc1C(=O)C(O)c1ccccc1OC (stereo not given) | 20300 (active)
COC(=O)/C(NC(C)=O)=C(\C)c1ccc(Cl)cc1 | 17300 (active)
CC1(C)CC(=O)C=C(NCCCN2CCCC2=O)C1 | 10600 (inactive)
O=C1NC[C@H](CCCCN2C[C@H](Cc3ccccc3)N(Cc3ccccc3)C(=O)C2=O)N(CCc2ccc(O)cc2)C1=O | 4050 (inactive)
NC(=O)Cn1c(=O)oc2ccccc21 | 19700 (active)
CC(C)NC(=O)N1Cc2cc(C(=O)NCC(F)(F)F)nc(-c3cccc(-c4cc5ccccc5o4)c3)c2[C@@H]1CCO | 6410 (inactive)
Cc1occc1C(=O)Nc1cccc(S(=O)(=O)N2CCOCC2)c1 | 3850 (inactive)
O=C(O)CN(Cc1ccco1)S(=O)(=O)c1ccccc1 | 3010 (inactive)
CCc1nc2oc3ccccc3c(=O)c2c(=O)n1Cc1ccc(OC)cc1 | 17100 (active)
CCCc1nc2c([nH]1)C(c1cccnc1)C(C#N)=C(N)O2 (stereo not given) | 7630 (inactive)
